# Inconclusive results are not listed. Calls of active or inactive are those of the source. Calls come from the whole dose curve; as a rule, active = well fitted curve in the direction sought with a large enough effect; inconclusive = small, poorly fitted or top-dose-only effect, or another doubt; inactive = no such curve, though single readings can be large or run the other way.
# Assay: Secondary Assay for Activators of Human Pyruvate Kinase M2 isoform - Cell Titer Glo Cytotoxicity for Probe SAR
# Settings: HeLa viability, CellTiter-Glo ATP luminescence, 24 h; series mostly up to 58.2 µM
# Description: NIH Chemical Genomics Center [NCGC]
# Matthew G. Vander Heiden, M.D., Ph.D. [Harvard Medical School, 77 Avenue Louis Pasteur, Boston, MA 02115]
# We have identified a series of activators of the M2 isoform of human pyruvate kinase. The assay described here examines the cytotoxicity of these compounds by measuring the total ATP content of Hela cells after 24 hrs of exposure to compound.
# 500 Hela cells/ 4ul in media (DMEM with high glucose, 10% FBS, 1x Pen Strep, 1x NEAA) were dispensed into a white solid 1536-microwell plate with a Thermo Multidrop. The plates were incubated at 37 degrees Celsius for 24 hours. The cells were then treated with compounds using the Kalypsys pin tool, delivering 23 nl of test compounds and the control doxorubicin. The plates were then incubated for an additional 24 hours at 37 degrees C after which 4 ul of Promega Cell-Titer Glo was dispensed using the Thermo Multidrop. The plates were incubated at room temperature for 10 min before reading luminescence on the Perkin Elmer ViewLux with images collected with 2x binning and a 5 sec exposure time.
row,Compound,outcome
1,O=S1(=O)N=C(Oc2ccccc2Cl)c2ccccc21,inactive
2,Cc1ccc(NS(=O)(=O)c2cc3c(cc2N(C)C)NC(=O)CC3)cc1C,inactive
3,CC(=O)Nc1cccc(S(=O)(=O)Nc2ccc(C)c(C)c2)c1,inactive
4,O=C1c2ccccc2C(=O)N1c1cccnc1,inactive
5,O=C1CCc2cc(S(=O)(=O)NCc3ccccc3)ccc2N1,inactive
6,Cc1ccc(Cl)cc1NS(=O)(=O)c1cc2c(cc1Cl)CCC(=O)N2,inactive
7,Cc1ccc(NS(=O)(=O)c2ccc3c(c2)CC(=O)N3)cc1C,inactive
8,Cc1ccc(NS(=O)(=O)c2ccc3c(c2)CCC(=O)N3)cc1,inactive
9,COc1cccc(NS(=O)(=O)c2ccc3c(c2)CCC(=O)N3)c1,inactive
10,Cc1ccc(NS(=O)(=O)c2ccc3c(c2)N(C)C(=O)CO3)cc1C,inactive
11,Cc1ccccc1OC1=NS(=O)(=O)c2ccccc21,inactive
12,Cc1cc(N2C(=O)c3ccccc3C2=O)n[nH]1,inactive
13,Cc1ccc(N2C(=O)c3ccccc3C2=O)c(C)c1,inactive
14,O=C1c2ccccc2C(=O)N1c1ncccc1O,inactive
15,Cc1ccc(NS(=O)(=O)c2cc3c(cc2-c2ccccc2)NC(=O)CO3)cc1C,inactive
16,Cc1ccc(NS(=O)(=O)c2cc3c(cc2C)OCC(=O)N3)cc1C,inactive
17,Cc1ccc2nc(-c3ccc(C)o3)c(Nc3ccc(Cl)cc3)n2c1,inactive
18,Cn1c2cc(S(C)=O)sc2c2cnn(Cc3cccc(O)c3)c(=O)c21 (stereo not given),inactive
19,Cc1ccc2nc(-c3ccc(C)o3)c(NC3CCCC3)n2c1,inactive
20,O=C1CCc2cc(S(=O)(=O)Nc3cccc(F)c3)ccc2N1,inactive

row,Compound,outcome
1,Cc1ccc(Cl)cc1NS(=O)(=O)c1cc2c(cc1F)NC(=O)CC2,inactive
2,Nc1cc(S(=O)(=O)N2CCN(S(=O)(=O)c3ccc4c(c3)OCCO4)CC2)ccn1,inactive
3,Cc1ccccc1Nc1c(-c2ccccc2)nc2cccc(C)n12,inactive
4,O=C1CCc2cc(S(=O)(=O)Nc3ccc(F)c(Cl)c3)ccc2N1,inactive
5,COc1ccccc1NS(=O)(=O)c1ccc2c(c1)CCC(=O)N2,inactive
6,Cc1ccc(NS(=O)(=O)c2cc3c(cc2C)NC(=O)CO3)cc1C,inactive
7,O=C1CCc2cc(S(=O)(=O)Nc3cc(F)cc(Cl)c3)c(F)cc2N1,inactive
8,O=C1c2ccccc2C(=O)N1c1cc(=O)c2ccccc2[nH]1,inactive
9,O=C1CCc2cc(S(=O)(=O)Nc3ccncc3)ccc2N1,inactive
10,CC(C)Nc1cccc(S(=O)(=O)N2CCCN(S(=O)(=O)c3ccc4c(c3)OCCO4)CC2)c1,inactive
11,O=C1c2ccccc2C(=O)N1c1cccc2ccncc12,inactive
12,O=C1c2ccccc2C(=O)N1c1cccc2cccnc12,inactive
13,Cc1ccc(NS(=O)(=O)c2cc3c(cc2-c2ccco2)NC(=O)CO3)cc1C,inactive
14,O=C1c2ccccc2C(=O)N1Cc1ccccc1,inactive
15,COc1ccccc1N1C(=O)c2ccccc2C1=O,inactive
16,Cc1ccc(NS(=O)(=O)c2ccc3c(c2)CCN(C(=O)C(F)(F)F)C3)cc1C,inactive
17,O=C1CCc2cc(S(=O)(=O)Nc3cccc(Oc4ccccc4)c3)ccc2N1,inactive
18,COc1ccc(-c2nc3cccc(C)n3c2Nc2ccc(C)cc2)cc1,inactive
19,Cc1ccc(Nc2c(-c3ccsc3)nc3cccc(C)n23)cc1,inactive
20,Cc1ccc(NS(=O)(=O)c2ccc3c(c2)N(C)CCO3)cc1C,inactive

# Reference: PubChem BioAssay AID2653 (National Center for Advancing Translational Sciences (NCATS), 2010)
